This passage reports inhibition results from PubChem BioAssay.

SMILES strings stand for the structures. Values without a mark were called inactive. Active and inactive are the calls of the source. Cut-off read from the data, not from the text of the source, unless noted: active = inhibition above about 33%; inactive = the rest.

Broadly, the inhibition is the relative decrease from the control value, in per cent.

Experiment [1] concerns the target Nuclear receptor coactivator 3 (Homo sapiens) (UniProt Q9Y6Q9). The experiment is described as follows: SRC3 coactivator transcriptional activity inhibitors, confirmation, cell-based, luminescence, quadruplicate (AID 588792;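 active = mean inhibition over 43.08%, the solvent-only control mean plus 3 SD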;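 note: 0% = DMSO treated cells and 100% = gossypol at 36 µM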). Particulars: HEK293 GAL4-SRC3 luciferase reporter, at 3.6 µM, stronger effect = higher value. Background: A reporter such as luciferase makes a cellular process visible.

In experiment [2] the test system is transactivating tegument protein VP16 (Human herpesvirus 1), Gal4-VP16 luciferase reporter. As to the kind of experiment: VP16 transactivation inhibitors, counter-screen for SRC3 inhibitor project, cell-based, luminescence, high throughput (AID 588794; in the data active = inhibition above about 30%). The following applies: mammalian cells, VP16-driven luciferase reporter luminescence; at 3.6 µM; stronger effect = higher value.

Experiment [3] deals with Nuclear receptor coactivator 1 (Homo sapiens) (UniProt Q15788). The experiment is described as follows: SRC1 coactivator transcriptional activity inhibitors, confirmation, cell-based, luminescence, quadruplicate (AID 588820;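 active = mean inhibition above 46.68%, the untreated control wells mean plus 3 SD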;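 note: 0% = DMSO wells and 100% = gossypol 36 µM treated wells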). The following applies: HEK293 GAL4-SRC1 luciferase reporter, at 3.6 µM, stronger effect = higher value.
Experiment [4] is described as follows: VP16 transactivation inhibitors, counter-screen for SRC1 inhibitor project, cell-based, luminescence, high throughput (AID 588824; in the data active = inhibition above about 25%). The following applies: cell-based VP16 transactivation luciferase luminescence; at 3.6 µM; stronger effect = higher value. On the technique in general: A counterscreen serves to expose hits that act by an unwanted route or on another target.

Experiment [5] can be described thus: StAR promoter reporter inhibitors, counter-screen for LRH-1 inverse agonist project, cell-based, luminescence, high throughput (AID 651611; in the data active = inhibition above about 28%). Particulars: StAR promoter luciferase reporter counterscreen, at 3.6 µM, stronger effect = higher value.
For experiment [6], the target named is Nuclear receptor subfamily 5 group A member 2 (Homo sapiens) (UniProt O00482). As to the kind of experiment: LRH-1 (NR5A2) inverse agonists, retest, confirmation, cell-based, luminescence (AID 651613; in the data active = inhibition above about 42%;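 note: HEK293T cells co-transfected with LRH-1 and StAR promoter luciferase reporter; 0% = vehicle wells and 100% = parental cells lacking receptor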). Particulars: cell-based LRH-1 luciferase reporter, inverse agonism; at 3.6 µM; stronger effect = higher value.
Experiment [7] deals with Steroidogenic factor 1 (Homo sapiens) (UniProt Q13285). The experiment is described as follows: SF1 (NR5A1) inverse agonists, counter-screen for LRH-1 inverse agonist project, cell-based, luminescence, high throughput (AID 651614; in the data active = inhibition above about 44%;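 note: cells cotransfected with StAR promoter reporter and SF1 expression vector; 0% = vehicle on cells with receptor and 100% = vehicle on cells lacking receptor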). Particulars: cell-based SF1 luciferase reporter, at 3.6 µM, stronger effect = higher value.
Experiment [8] in a line: VP16 transactivation reporter inhibitors, counter-screen for LRH-1 inverse agonist project, cell-based, luminescence, high throughput (AID 651615). The following applies: Gal4-VP16 luciferase reporter cells, at 3.6 µM, stronger effect = higher value.
In experiment [9] the test system is transactivating tegument protein VP16 (Human herpesvirus 1). The experiment is described as follows: VP16 transactivation reporter inhibitors, counter-screen for SRC2 inhibitor project, cell-based, luminescence, single concentration (AID 652007; in the data active = inhibition above about 36%). The following applies: cell-based VP16 transactivation luciferase reporter, at 8.9 µM, stronger effect = higher value.
Experiment [10] addresses Nuclear receptor coactivator 2 (Homo sapiens) (UniProt Q15596). As to the kind of experiment: SRC2 coactivator transcriptional activity inhibitors, confirmation, cell-based, luminescence, HEK293, triplicate (AID 652008;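 active = mean inhibition above 46.5%, the solvent-only control mean plus 3 SD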;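 note: 0% = DMSO-treated cells and 100% = Gossypol at 36 µM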). The following applies: HEK293 GAL4-SRC2 luciferase reporter, at 8.9 µM, stronger effect = higher value.

Chain of Steroidogenic factor 1 (Homo sapiens) (Q13285 whole entry, looked up, the tested form may be a part): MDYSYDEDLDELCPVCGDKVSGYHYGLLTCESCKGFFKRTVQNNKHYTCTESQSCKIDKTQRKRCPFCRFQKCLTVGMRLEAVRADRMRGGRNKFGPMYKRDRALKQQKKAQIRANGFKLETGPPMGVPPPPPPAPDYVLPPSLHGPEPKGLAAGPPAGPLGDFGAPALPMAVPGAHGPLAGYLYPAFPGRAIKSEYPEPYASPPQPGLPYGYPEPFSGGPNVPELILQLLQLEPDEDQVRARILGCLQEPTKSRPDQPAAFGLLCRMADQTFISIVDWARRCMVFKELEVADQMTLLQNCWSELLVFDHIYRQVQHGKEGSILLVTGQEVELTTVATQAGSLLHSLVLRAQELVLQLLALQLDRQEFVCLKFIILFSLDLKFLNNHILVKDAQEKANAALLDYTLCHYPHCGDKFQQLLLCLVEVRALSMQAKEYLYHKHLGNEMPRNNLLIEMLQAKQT
Chain of Nuclear receptor coactivator 2 (Homo sapiens) (Q15596 whole entry, looked up, the tested form may be a part): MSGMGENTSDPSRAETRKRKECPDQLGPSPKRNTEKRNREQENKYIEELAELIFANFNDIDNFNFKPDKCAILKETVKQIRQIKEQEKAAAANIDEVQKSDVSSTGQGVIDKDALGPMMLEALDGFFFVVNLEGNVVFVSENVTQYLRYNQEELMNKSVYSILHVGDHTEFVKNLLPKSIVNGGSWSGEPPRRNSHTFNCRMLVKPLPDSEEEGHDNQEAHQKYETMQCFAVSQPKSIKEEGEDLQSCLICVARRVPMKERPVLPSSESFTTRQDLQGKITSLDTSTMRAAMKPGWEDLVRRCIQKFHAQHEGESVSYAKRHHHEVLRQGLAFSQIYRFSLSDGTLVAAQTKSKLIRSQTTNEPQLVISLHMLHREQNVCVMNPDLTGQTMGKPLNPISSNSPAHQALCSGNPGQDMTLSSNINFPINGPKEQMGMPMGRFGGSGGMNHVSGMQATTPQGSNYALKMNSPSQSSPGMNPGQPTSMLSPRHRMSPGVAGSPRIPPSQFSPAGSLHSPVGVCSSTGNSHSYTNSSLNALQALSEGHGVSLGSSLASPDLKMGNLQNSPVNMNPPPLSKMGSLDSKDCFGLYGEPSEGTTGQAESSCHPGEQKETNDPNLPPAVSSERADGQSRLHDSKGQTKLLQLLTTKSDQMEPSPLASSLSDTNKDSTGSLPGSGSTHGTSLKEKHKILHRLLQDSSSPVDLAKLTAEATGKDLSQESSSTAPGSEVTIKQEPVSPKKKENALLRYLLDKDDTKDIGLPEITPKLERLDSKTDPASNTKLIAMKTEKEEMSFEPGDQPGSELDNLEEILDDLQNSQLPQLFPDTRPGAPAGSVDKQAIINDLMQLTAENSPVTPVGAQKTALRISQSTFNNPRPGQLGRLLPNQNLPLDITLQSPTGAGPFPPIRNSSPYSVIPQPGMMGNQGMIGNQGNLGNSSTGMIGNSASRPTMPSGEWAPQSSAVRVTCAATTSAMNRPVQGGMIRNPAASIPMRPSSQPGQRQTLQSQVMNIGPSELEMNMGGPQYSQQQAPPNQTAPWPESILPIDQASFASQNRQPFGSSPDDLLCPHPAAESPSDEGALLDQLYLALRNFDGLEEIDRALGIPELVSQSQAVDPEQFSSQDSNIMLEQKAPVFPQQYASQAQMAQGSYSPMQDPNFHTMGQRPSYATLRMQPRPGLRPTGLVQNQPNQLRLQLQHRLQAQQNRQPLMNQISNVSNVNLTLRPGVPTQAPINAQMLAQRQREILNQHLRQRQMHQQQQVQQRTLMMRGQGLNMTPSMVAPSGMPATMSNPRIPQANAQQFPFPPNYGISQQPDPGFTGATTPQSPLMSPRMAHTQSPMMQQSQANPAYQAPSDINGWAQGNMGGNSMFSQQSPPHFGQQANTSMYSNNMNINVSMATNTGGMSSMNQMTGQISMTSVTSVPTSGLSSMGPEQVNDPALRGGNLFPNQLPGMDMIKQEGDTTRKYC
Chain of Nuclear receptor coactivator 3 (Homo sapiens) (Q9Y6Q9 whole entry, looked up, the tested form may be a part): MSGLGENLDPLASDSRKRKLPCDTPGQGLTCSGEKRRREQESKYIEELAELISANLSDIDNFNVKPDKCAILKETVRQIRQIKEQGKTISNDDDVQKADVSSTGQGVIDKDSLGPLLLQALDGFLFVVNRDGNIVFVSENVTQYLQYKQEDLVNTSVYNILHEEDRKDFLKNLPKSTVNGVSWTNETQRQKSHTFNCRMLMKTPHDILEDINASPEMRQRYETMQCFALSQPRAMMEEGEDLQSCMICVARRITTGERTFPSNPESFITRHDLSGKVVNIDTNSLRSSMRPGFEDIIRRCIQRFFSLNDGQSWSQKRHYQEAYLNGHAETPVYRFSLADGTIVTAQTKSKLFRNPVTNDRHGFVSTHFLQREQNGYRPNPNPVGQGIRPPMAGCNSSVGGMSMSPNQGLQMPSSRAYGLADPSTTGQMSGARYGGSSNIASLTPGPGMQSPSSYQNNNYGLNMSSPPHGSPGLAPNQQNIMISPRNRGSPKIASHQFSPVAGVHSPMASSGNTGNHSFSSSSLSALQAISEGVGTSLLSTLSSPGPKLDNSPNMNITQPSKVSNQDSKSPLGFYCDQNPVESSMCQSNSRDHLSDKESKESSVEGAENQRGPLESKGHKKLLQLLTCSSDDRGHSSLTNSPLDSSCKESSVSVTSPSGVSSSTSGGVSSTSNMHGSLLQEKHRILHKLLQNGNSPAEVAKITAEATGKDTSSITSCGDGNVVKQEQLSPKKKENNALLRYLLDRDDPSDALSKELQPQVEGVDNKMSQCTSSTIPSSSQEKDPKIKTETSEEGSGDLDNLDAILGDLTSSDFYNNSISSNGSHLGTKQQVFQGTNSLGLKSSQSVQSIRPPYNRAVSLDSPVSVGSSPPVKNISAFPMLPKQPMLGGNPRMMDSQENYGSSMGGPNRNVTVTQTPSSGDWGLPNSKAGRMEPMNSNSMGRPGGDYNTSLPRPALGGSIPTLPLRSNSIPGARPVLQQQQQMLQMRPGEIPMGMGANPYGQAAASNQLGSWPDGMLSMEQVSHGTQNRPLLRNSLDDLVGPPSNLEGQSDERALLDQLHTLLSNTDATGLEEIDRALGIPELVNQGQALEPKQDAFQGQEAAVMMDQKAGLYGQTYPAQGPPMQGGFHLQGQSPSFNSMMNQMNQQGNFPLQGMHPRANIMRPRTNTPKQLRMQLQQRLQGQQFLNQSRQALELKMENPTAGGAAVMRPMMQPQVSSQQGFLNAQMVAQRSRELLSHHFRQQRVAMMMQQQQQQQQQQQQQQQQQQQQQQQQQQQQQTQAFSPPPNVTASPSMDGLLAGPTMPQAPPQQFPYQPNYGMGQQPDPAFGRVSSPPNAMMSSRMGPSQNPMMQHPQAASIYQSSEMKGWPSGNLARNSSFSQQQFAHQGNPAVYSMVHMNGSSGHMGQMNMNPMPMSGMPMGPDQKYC
Chain of Nuclear receptor subfamily 5 group A member 2 (Homo sapiens) (O00482 whole entry, looked up): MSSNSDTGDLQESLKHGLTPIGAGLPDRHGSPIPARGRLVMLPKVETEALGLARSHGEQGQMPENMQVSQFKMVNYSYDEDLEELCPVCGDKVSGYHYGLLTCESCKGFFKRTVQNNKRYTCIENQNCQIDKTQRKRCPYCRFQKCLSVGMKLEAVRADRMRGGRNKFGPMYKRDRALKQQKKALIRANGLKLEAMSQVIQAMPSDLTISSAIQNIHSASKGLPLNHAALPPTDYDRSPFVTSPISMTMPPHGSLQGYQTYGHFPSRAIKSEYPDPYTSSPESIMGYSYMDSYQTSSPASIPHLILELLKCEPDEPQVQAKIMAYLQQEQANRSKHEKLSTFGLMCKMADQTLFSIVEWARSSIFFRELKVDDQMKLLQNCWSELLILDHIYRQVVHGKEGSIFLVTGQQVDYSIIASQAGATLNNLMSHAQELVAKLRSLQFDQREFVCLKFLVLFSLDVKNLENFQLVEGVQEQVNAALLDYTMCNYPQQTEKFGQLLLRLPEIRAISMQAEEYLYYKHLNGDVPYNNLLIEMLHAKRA

For `Cc1ccc2oc(/N=C(\N)NC(=O)C(C)(C)C)nc2c1`, the inhibition was 82.8% (active) in [1]; 73.6% (active) in experiment [2]; 65.2% (active) in experiment [3]; 61.1% (active) in experiment [4]; 80.4% (active) in [5]; 51.4% (active) in [6]. The inhibition in [7] was 75.4% (active); in [8], 61.7% (active); in experiment [9] it was 77.6% (active); in experiment [10], 91.5% (active).

`Cc1ccc(C(=O)N/N=C/c2ccc([N+](=O)[O-])s2)cc1`: the inhibition in experiment [1] was 54.5% (active); in experiment [2], 39.1% (active); in experiment [3] it was 33.7%; in [4] it was 44.4% (active); in experiment [5] it was 70.3% (active); in [6], 83.9% (active). Also, the inhibition in experiment [7] was 75.6% (active); in experiment [8] it was 52.3% (active); in experiment [9], 82.5% (active); in experiment [10], 92.4% (active).

As to `COC(=O)c1ccccc1-c1c2ccc(=N)cc-2oc2cc(N)ccc12`, the inhibition in [1] is 35%; in [2], 55.2% (active); in experiment [3], 28.7%; in experiment [4], 48.3% (active); in [5], 62.2% (active); in [6], 109% (active). Besides, the inhibition in experiment [7] is 79.1% (active); in experiment [8] it was 88% (active); in experiment [9] it was 21.2%; in experiment [10], 3.71%.

`CCOc1ccccc1-n1c(SCC(=O)Nc2ccccc2C(=O)O)nc2ccccc2c1=O`: the inhibition is 36.2% in [1]; 26% in [2]; 16.8% in experiment [3]; 14.7% in experiment [4]; 16% in experiment [5]; -6.48% in experiment [6]. For the same compound, the inhibition in experiment [7] is 9.06%; in experiment [8] it was -14.2%; in experiment [9], 30.9%; in experiment [10] it was 49.9% (active).

On to `COc1ccccc1C(=O)N(CCC1CCCN1C)c1nc2ccccc2s1` (stereo not given), for which the inhibition in experiment [1] was 38.7%; in experiment [2], 14.6%; in [3] it was -24.3%; in [4] it was -21.5%; in [5], -41.5%; in experiment [6] it was -79.1%. The inhibition is -54.7% in experiment [7], -44.3% in experiment [8], 11.8% in experiment [9] and 53.8% (active) in [10].

For the compound `C[C@@H](C(=O)Nc1ccc2c(c1)OCCO2)n1c(=O)[nH]c2ccccc2c1=O`, the inhibition in experiment [1] was 34.5%; in [2], -0.03%; in experiment [3], -4.84%; in experiment [4] it was -17.6%; in experiment [5], -11.4%; in experiment [6] it was -28.3%. In addition, the inhibition in experiment [7] was 20.2%; in [8], -18.1%; in [9] it was 3.58%; in experiment [10], 68.7% (active).

For `CCC1(O)C(=O)OCc2c1cc1n(c2=O)Cc2cc3cc(O)ccc3nc2-1` (stereo not given), the inhibition in experiment [1] was 94.8% (active); in experiment [2], 79.2% (active); in [3], 68.8% (active); in experiment [4], 77.4% (active); in experiment [5] it was 84.6% (active); in [6], 104% (active). The inhibition is 91.4% (active) in experiment [7], 83.8% (active) in experiment [8], 24.9% in experiment [9] and 39.5% in experiment [10].
